From publication PMC9911399, “Two distinct binding modes provide the RNA-binding protein RbFox with extraordinary sequence specificity”
Residue numbers refer to the chain shown, from its start. Whole data set: some 16,000 sequences, median “ka relative to ugcaugu” near 0.096, cut for the highest 2% near 0.35. The full list was thinned out, with the highest values kept by preference.

T1: RBFOX1 RRM RbFoxmut (Fox-RRM*) (Homo sapiens, UniProt Q9NWB1 109-208, R118D;E147R;N151S;E152T)
T1 sequence: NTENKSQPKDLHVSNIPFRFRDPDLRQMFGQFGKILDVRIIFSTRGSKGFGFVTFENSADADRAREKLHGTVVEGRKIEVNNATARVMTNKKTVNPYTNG

B1: UCGUGCG (DNA:RNA)
RNA: GGGAGACCGGAAUUCAGAUUGUCCUCGUGCGUUAAAUCCCGUCGUAGCCACCA
DNA 1: CAATCTGAATTCCGGTCTCCC
DNA 2: TGGTGGCTACGACGGGATT
B2: UCGCCAG (DNA:RNA)
RNA: B1 RNA with U28C, G29C, C30A
DNA 1: CAATCTGAATTCCGGTCTCCC
DNA 2: TGGTGGCTACGACGGGATT
B3: ACGUCCU (DNA:RNA)
RNA: B1 RNA with U25A, G29C, G31U
DNA 1: CAATCTGAATTCCGGTCTCCC
DNA 2: TGGTGGCTACGACGGGATT
B4: AACCAGA (DNA:RNA)
RNA: GGGAGACCGGAAUUCAGAUUGUCCAACCAGAUUAAAUCCCGUCGUAGCCACCA
DNA 1: CAATCTGAATTCCGGTCTCCC
DNA 2: TGGTGGCTACGACGGGATT
B5: CAAACUC (DNA:RNA)
RNA: B4 RNA with A25C, C27A, C28A, A29C, G30U, A31C
DNA 1: CAATCTGAATTCCGGTCTCCC
DNA 2: TGGTGGCTACGACGGGATT
B6: AGAAGAU (DNA:RNA)
RNA: B4 RNA with A26G, C27A, C28A, A29G, G30A, A31U
DNA 1: CAATCTGAATTCCGGTCTCCC
DNA 2: TGGTGGCTACGACGGGATT
B7: UCCCCGG (DNA:RNA)
RNA: B4 RNA with A25U, A26C, A29C, A31G
DNA 1: CAATCTGAATTCCGGTCTCCC
DNA 2: TGGTGGCTACGACGGGATT
B8: AAAAAGC (DNA:RNA)
RNA: B4 RNA with C27A, C28A, A31C
DNA 1: CAATCTGAATTCCGGTCTCCC
DNA 2: TGGTGGCTACGACGGGATT
B9: AAAUUGC (DNA:RNA)
RNA: B4 RNA with C27A, C28U, A29U, A31C
DNA 1: CAATCTGAATTCCGGTCTCCC
DNA 2: TGGTGGCTACGACGGGATT
B10: CCGCACG (DNA:RNA)
RNA: B1 RNA with U25C, U28C, G29A
DNA 1: CAATCTGAATTCCGGTCTCCC
DNA 2: TGGTGGCTACGACGGGATT
B11: GCACGCG (DNA:RNA)
RNA: B1 RNA with U25G, G27A, U28C
DNA 1: CAATCTGAATTCCGGTCTCCC
DNA 2: TGGTGGCTACGACGGGATT
B12: ACGCACG (DNA:RNA)
RNA: B1 RNA with U25A, U28C, G29A
DNA 1: CAATCTGAATTCCGGTCTCCC
DNA 2: TGGTGGCTACGACGGGATT
B13: ACGUCCG (DNA:RNA)
RNA: B1 RNA with U25A, G29C
DNA 1: CAATCTGAATTCCGGTCTCCC
DNA 2: TGGTGGCTACGACGGGATT
B14: GCACGUA (DNA:RNA)
RNA: B4 RNA with A25G, A26C, C27A, A29G, G30U
DNA 1: CAATCTGAATTCCGGTCTCCC
DNA 2: TGGTGGCTACGACGGGATT
B15: GCACGAA (DNA:RNA)
RNA: B4 RNA with A25G, A26C, C27A, A29G, G30A
DNA 1: CAATCTGAATTCCGGTCTCCC
DNA 2: TGGTGGCTACGACGGGATT
B16: GCACGUG (DNA:RNA)
RNA: B1 RNA with U25G, G27A, U28C, C30U
DNA 1: CAATCTGAATTCCGGTCTCCC
DNA 2: TGGTGGCTACGACGGGATT
B17: GUCCACG (DNA:RNA)
RNA: B4 RNA with A25G, A26U, G30C, A31G
DNA 1: CAATCTGAATTCCGGTCTCCC
DNA 2: TGGTGGCTACGACGGGATT
B18: GCACGUC (DNA:RNA)
RNA: B1 RNA with U25G, G27A, U28C, C30U, G31C
DNA 1: CAATCTGAATTCCGGTCTCCC
DNA 2: TGGTGGCTACGACGGGATT
B19: GCACGAG (DNA:RNA)
RNA: B1 RNA with U25G, G27A, U28C, C30A
DNA 1: CAATCTGAATTCCGGTCTCCC
DNA 2: TGGTGGCTACGACGGGATT
B20: GCGCACG (DNA:RNA)
RNA: B1 RNA with U25G, U28C, G29A
DNA 1: CAATCTGAATTCCGGTCTCCC
DNA 2: TGGTGGCTACGACGGGATT
B21: CGCACCG (DNA:RNA)
RNA: B1 RNA with U25C, C26G, G27C, U28A, G29C
DNA 1: CAATCTGAATTCCGGTCTCCC
DNA 2: TGGTGGCTACGACGGGATT

Each binder was assayed against T1, RBFOX1 RRM RbFoxmut (Fox-RRM*) (assay: EMSA; HiTS-Eq, 1 nM pool, 10 min; buffer printed only for the single-RNA assays: 10 mM Tris pH 7.5, 150 mM NaCl, 3.4 mM EDTA, 0.001% NP-40, 30 C). Conditions: tags: His6 N-terminal (pET28a); label: 5' 32P.
Method in brief: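 A pool of RNA with 7 randomized nucleotides, 5′-radiolabelled and with DNA-annealed flanks, was equilibrated at 1 nM for 10 min in 50 µL with purified RbFox RRM, wild type or mutant, across increasing protein concentrations. Free RNA was separated by 8% native PAGE, excised, reverse-transcribed, barcoded by PCR and sequenced. Relative association constants were obtained from read-count changes of each RNA species versus the control reaction and normalised to the cognate motif.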

Binder | binding signal
B1 | 0.147 KA relative to UGCAUGU
B2 | 0.0961 KA relative to UGCAUGU
B3 | 0.0891 KA relative to UGCAUGU
B4 | 0.107 KA relative to UGCAUGU
B5 | 0.0603 KA relative to UGCAUGU
B6 | 0.0749 KA relative to UGCAUGU
B7 | 0.0768 KA relative to UGCAUGU
B8 | 0.0699 KA relative to UGCAUGU
B9 | 0.0959 KA relative to UGCAUGU
B10 | 0.236 KA relative to UGCAUGU
B11 | 0.184 KA relative to UGCAUGU
B12 | 0.354 KA relative to UGCAUGU
B13 | 0.121 KA relative to UGCAUGU
B14 | 0.382 KA relative to UGCAUGU
B15 | 0.256 KA relative to UGCAUGU
B16 | 0.324 KA relative to UGCAUGU
B17 | 0.114 KA relative to UGCAUGU
B18 | 0.117 KA relative to UGCAUGU
B19 | 0.405 KA relative to UGCAUGU
B20 | 0.397 KA relative to UGCAUGU
B21 | 0.17 KA relative to UGCAUGU
